According to PubChem BioAssay (NCATS):
Inconclusive results are not listed. A call without a number means that no potency is given here. Activity calls are given as the source filed them. The call rests on the fitted dose curve; in most records, active means well fitted inhibition curve with a large enough effect; inconclusive means small, poorly fitted or top-dose-only effect; inactive means flat fitted curve, though single readings scatter.

molecular target: Voltage-gated inwardly rectifying potassium channel KCNH2 (Homo sapiens) (UniProt Q12809); test: qHTS Assay for Small Molecule Inhibitors of the Human hERG Channel Activity (AID 588834); conditions: U2OS BacMam hERG, FluxOR thallium flux fluorescence; series mostly up to 46.1 µM;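 further: top concentration of the series differs between compounds; lower thallium flux fluorescence means stronger hERG block; nearly all actives have a fitted effect of over 50% in size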
Sequence (Q12809 whole entry, looked up): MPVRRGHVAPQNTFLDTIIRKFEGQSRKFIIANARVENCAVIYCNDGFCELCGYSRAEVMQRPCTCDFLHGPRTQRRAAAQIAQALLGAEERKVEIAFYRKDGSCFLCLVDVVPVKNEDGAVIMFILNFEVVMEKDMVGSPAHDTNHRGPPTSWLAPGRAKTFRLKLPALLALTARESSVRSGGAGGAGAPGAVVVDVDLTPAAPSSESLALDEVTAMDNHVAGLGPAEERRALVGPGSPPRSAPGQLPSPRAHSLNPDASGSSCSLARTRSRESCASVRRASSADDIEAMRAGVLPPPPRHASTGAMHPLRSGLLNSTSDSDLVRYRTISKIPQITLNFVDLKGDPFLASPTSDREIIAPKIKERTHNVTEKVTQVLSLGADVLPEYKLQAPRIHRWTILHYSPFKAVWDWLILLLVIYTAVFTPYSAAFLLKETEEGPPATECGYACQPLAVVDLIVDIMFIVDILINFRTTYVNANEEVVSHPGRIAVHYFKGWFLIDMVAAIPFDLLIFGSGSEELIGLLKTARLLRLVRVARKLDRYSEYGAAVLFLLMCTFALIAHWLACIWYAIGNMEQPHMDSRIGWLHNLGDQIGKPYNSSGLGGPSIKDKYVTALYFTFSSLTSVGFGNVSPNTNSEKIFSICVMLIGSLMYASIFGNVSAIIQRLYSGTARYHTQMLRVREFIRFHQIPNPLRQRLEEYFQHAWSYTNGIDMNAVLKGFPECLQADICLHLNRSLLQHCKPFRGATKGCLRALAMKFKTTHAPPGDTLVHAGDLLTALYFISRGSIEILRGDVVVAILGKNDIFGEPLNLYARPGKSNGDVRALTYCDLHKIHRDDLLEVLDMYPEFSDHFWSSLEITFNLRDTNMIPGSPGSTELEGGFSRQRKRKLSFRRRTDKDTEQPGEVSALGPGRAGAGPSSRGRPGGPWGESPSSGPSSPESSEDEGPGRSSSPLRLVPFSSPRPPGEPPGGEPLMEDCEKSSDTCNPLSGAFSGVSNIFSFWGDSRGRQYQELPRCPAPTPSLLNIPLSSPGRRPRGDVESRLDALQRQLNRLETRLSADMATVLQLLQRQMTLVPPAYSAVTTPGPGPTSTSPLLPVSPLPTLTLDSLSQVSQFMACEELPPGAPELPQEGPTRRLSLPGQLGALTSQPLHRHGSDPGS
Method in brief: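 hERG block measured as reduced thallium-dye (FluxOR) fluorescence after stimulation buffer addition, read over 2 min. Cells were hERG-BacMam-transduced U2OS exposed to compound ~10 min […]; concentration-response fitted with Hill equation for AC50.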

Row | Structure (SMILES) | Potency
1 | CN1C(=O)CC(c2ccccc2)C1=O (stereo unspecified) | inactive
2 | Cc1ccc2c(c1)c1c3n2CCNC3CCC1 (stereo unspecified) | inactive
3 | CC(C)=CCC[C@@](C)(O)[C@H]1CC=C(C)CC1 | inactive
4 | O=c1[nH]c(=O)n([C@H]2C[C@H](O)[C@@H](CO)O2)cc1I | inactive
5 | CC1(C)S[C@@H]2[C@H](N=CN3CCCCCC3)C(=O)N2[C@H]1C(=O)O | inactive
6 | CCOC(=O)OC(C)OC(=O)[C@@H]1N2C(=O)[C@@H](NC(=O)[C@H](N)c3ccccc3)[C@H]2SC1(C)C (stereo partly specified) | inactive
7 | CCCNC(C)C(=O)Nc1c(C)csc1C(=O)OC (stereo unspecified) | inactive
8 | CC(=O)N(CC(O)CN(C(C)=O)c1c(I)c(C(=O)NCC(O)CO)c(I)c(C(=O)NCC(O)CO)c1I)c1c(I)c(C(=O)NCC(O)CO)c(I)c(C(=O)NCC(O)CO)c1I (stereo unspecified) | inactive
9 | COc1ccccc1OCC(O)CO (stereo unspecified) | inactive
10 | C[C@]1(Cn2ccnn2)[C@H](C(=O)O)N2C(=O)C[C@H]2S1(=O)=O | inactive
11 | CN[C@@H]1[C@H](O)[C@H](NC)[C@H]2O[C@@]3(O)C(=O)C[C@@H](C)O[C@H]3O[C@@H]2[C@H]1O | inactive
12 | CC1(c2ccccc2)OC(C(=O)O)=CC1=O (stereo unspecified) | inactive
13 | O=C(/C=C/c1ccc(O)c(O)c1)O[C@@H]1C[C@@](OC(=O)/C=C/c2ccc(O)c(O)c2)(C(=O)O)C[C@@H](O)[C@@H]1O | inactive
14 | CC(=O)N[C@@H](CC(C)C)C(=O)O | inactive
15 | O=C(O)[C@@H]1[C@H]2C[C@H]3c4[nH]c5ccccc5c4CCN3C[C@@H]2CC[C@@H]1O | inactive
16 | CC1(C)S[C@@H]2[C@H](NC(=O)C(C(=O)O)c3ccccc3)C(=O)N2[C@H]1C(=O)O (stereo partly specified) | inactive
